MEX-5 binding = MEX-5 zinc finger RNA-binding disruptors – biochemical, C. elegans, fluorescence polarization, MLPCN library, primary screen; MEX-5/FITC-TCR2 RNA binding; stronger effect = lower value; activity score (negative = inhibition of binding), % at 10 µM; hit rate 0.38% among 300,000;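 active means inhibition past about -25% in most replicates, and total fluorescence under double the plate's negative control median, limit read from the data; inconclusive means replicates evenly split on the limit, or fluorescence at least double controls; inactive means too little inhibition in most replicates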;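 further: 0% = DMSO and -100% = 5 µM competing unlabeled TCR2 RNA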
Target sequence (Q9XUB2 whole entry, looked up): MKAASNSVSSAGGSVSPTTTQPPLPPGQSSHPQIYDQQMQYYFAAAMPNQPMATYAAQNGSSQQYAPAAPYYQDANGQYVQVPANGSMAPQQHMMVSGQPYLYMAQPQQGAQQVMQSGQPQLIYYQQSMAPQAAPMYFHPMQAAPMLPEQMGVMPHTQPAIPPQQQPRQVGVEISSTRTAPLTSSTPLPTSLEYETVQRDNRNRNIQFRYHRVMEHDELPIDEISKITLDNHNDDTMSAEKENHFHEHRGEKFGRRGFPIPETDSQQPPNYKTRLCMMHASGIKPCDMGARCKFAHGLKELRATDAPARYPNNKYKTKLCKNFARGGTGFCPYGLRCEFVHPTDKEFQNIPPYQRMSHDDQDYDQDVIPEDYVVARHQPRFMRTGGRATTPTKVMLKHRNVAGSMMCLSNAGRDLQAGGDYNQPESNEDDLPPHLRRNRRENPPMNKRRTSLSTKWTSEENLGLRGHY
MCL1 BIM primary = inhibitors of MCL1 binding to BIM-BH3, primary screen, biochemical, fluorescence polarization | Induced myeloid leukemia cell differentiation protein Mcl-1 (Homo sapiens), Q07820 | hit rate 0.68% among 320,000 | inhibition, % at 10.9 µM | GST-MCL1 / FITC-Bim-BH3 fluorescence polarization;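 active means inhibition above the mean inhibition of all tested compounds plus 3 SD, set per campaign, cut at about 40% in these data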;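 further: 0% = DMSO wells and 100% = unlabeled Bim-BH3 peptide control; higher means more loss of mP so more displacement of Bim peptide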
BCLXL inh = inhibitors of human Bcl-xL, primary screen, biochemical, fluorescence polarization, HTS. Bcl-2-like protein 1 (Homo sapiens), Q07817. GST-Bcl-xL / FITC-Bim BH3 peptide fluorescence polarization. inhibition, % at 10.9 µM. hit rate 0.7% among 320,000. AID 2129, 2009;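 active means inhibition above the mean of all tested compounds plus 3 SD, cutoff set per campaign, cut at about 30% in these data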;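 further: 0% = DMSO wells and 100% = unlabeled Bim-BH3 peptide competitor; inhibitors lower millipolarization by displacing the labeled peptide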
eLon inh = inhibitors of E. coli Lon protease, primary screen, biochemical, fluorescence polarization. P0A9M0. purified E. coli Lon protease. inhibition, % at 7.94 µM. hit rate 0.42% among 360,000. AID 602123, 2011; in the data active means inhibition above about 13%, passing the limit was not always enough;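 further: 0% = enzyme with probe and DMSO and 100% = no enzyme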
GLD-1 RNA inh = GLD-1/TGE RNA complex disruptors, primary screen, biochemical, fluorescence polarization | Female germline-specific tumor suppressor gld-1 (Caenorhabditis elegans), Q17339 | purified GLD-1 + fluorescein TGE RNA | inhibition, % at 5.96 µM | hit rate 0.44% among 320,000 | AID 2280, 2010;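 active means percent inhibition above a per-plate cutoff, the plate mean of test compounds plus 3 SD, cut at about 30% in these data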;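 further: 0% = DMSO wells with GLD-1 and probe and 100% = wells lacking GLD-1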
* hit, by the source's call; i = inactive; ? = inconclusive; . = no result shown. Sampled rows, rich in hits. Any-hit rate of the full collection: about 1.4%.

SMILES	MEX-5 binding	MCL1 BIM primary	BCLXL inh	eLon inh	GLD-1 RNA inh
COC(=O)/C(C#N)=C/c1c(Oc2cc(C)cc(C)c2)nc2c(C)cccn2c1=O	-41*	-3	1	0	3
O=C(NNC(=O)c1cc(Cl)ccc1O)c1cccc(S(=O)(=O)N2CCOCC2)c1	-27*	12	9	10	3
CC(=O)c1cc(NC(=O)c2cccc(C(F)(F)F)c2)c(=O)oc1/C=C/N(C)C	-36*	-85	-44	-62	-72
CC(C)N1CC(=O)N2CSCC2C1=O (configuration not stated)	.	.	.	-9	.
COC/C=C/C1=CC2=CC(=O)C(C)(OC(=O)c3cccs3)C(=O)C2=CO1 (configuration not stated)	-9	15	6	.	6
CC1CCN(C(=O)c2ccc(NS(=O)(=O)c3cccs3)cc2)CC1	-2	-7	1	-14	-11
Cc1cc2cc(CNC(=O)c3cccc([N+](=O)[O-])c3)ccc2n1C	-1	6	6	8	10
CCC(c1nnc(SCC(=O)NCCc2ccc(Cl)cc2Cl)o1)N(C)C (configuration not stated)	1	13	5	-10	0
COc1cccc(OCCn2cc(C=O)c3ccccc32)c1	-27*	-9	-2	-6	9
COC(=O)c1ccc(COc2ccc(/C=C(\C#N)c3nc4ccccc4[nH]3)cc2OC)o1	-30*	4	3	-13	1
CN1/C(=C\C=C2/SC(=S)NC2=O)C(C)(C)c2ccccc21	22	-13	37*	i	-101
CN(C)C(=O)CN1CCN(Cc2cn(C)nc2-c2ccc3c(c2)OCCO3)CC1	2	5	4	3	1
COc1cc2c(cc1OC)C(c1ccc(-c3ccc(Cl)c(Cl)c3)o1)=NCC2	-35*	-2	3	-13	3
CCN(CC)c1ccc(/C=C(\C#N)C(=O)NCc2ccco2)cc1	.	-30	-19	.	-83
Cc1coc(NC(=O)CSc2nc(-c3ccc(Cl)cc3)cc(C(F)(F)F)c2C#N)n1	-4	40*	45*	-5	6
CC(C)(C)c1ccc(/C=C2\Oc3cc(O)ccc3C2=O)cc1	-27*	-4	6	-132	17
Clc1ccccc1C1Nc2cccc3cccc(c23)N1	-3	36	38*	-7	10
COc1ccccc1N1C(=O)CC(Sc2n[nH]c(-c3cccc(C)c3)n2)C1=O (configuration not stated)	-3	11	8	-7	4
O=C(Nc1c(C(=O)O)oc2ccc(Br)cc12)c1ccccc1	0	0	4	-4	-3
CCC(=O)NC(c1ccc(OC)cc1)c1cc(Cl)c2cccnc2c1O (configuration not stated)	0	18	20	-4	1
COCCn1c(SCC(=O)NC2CCCC2)nc2c(c1=O)SCC2	-3	5	0	-7	1
CC(=O)c1cc(NC(=O)c2ccc(Cl)cc2)c(=O)oc1/C=C/N(C)C	-26*	-103	-69	-146	-151
COc1cccc(C(=O)NC(=S)Nc2cccnc2)c1	0	6	8	5	2
O=C(NC1CCCCC1)c1cc(S(=O)(=O)N2CCOCC2)ccc1Cl	-1	-4	-5	-3	-3
Cc1cc2n(n1)C(c1c[nH]c3ccccc13)Nc1ccccc1-2 (configuration not stated)	-32*	7	10	-10	23
SMILES	MEX-5 binding	MCL1 BIM primary	BCLXL inh	eLon inh	GLD-1 RNA inh
COC(=O)CC1=C(C(=O)OC)C(c2cccc(OCC(N)=O)c2)C(C#N)=C(N)O1 (configuration not stated)	-1	33	32*	1	16
CN1CCN(C(=O)c2ccc3c(c2)NC(=O)/C(=C/c2ccccc2)S3)CC1	-1	-1	2	4	-4
Cc1ccc(S(=O)(=O)CCC(=O)N(C)C2CCCCC2)cc1	-1	-5	3	-6	11
COc1cccc(CCN2C(=O)C(=O)N([C@@H](CNCc3ccccc3)Cc3ccccc3F)C[C@@H]2C(C)(C)C)c1	.	6	5	.	181*
CCOC(=O)CNc1c(-c2ccc(F)cc2)nc2cnccn12	-12	24	33*	-4	15
CC(C)N1CCc2c(sc(NC(=S)NC(=O)c3ccccc3)c2C#N)C1	0	-110	-36	-122	-105
COc1ccc(C2C(C(=O)c3ccco3)=C(O)C(=O)N2c2nnc(C)s2)cc1OC (configuration not stated)	-12	43*	45*	5	19
COc1ccc2c(c1)[C@H]1[C@H](CO2)[C@H](c2ccccc2)[C@]2(C)C(=O)N(Cc3ccc(C)cc3)CC(=O)N12	.	.	.	7	-2
CSCC(C)N1CCC(N2CCC(C(=O)NCc3ccccn3)CC2)CC1 (configuration not stated)	?	40*	33*	-12	18
Nc1cccnc1-n1nc(C(F)(F)F)cc1C(F)(F)F	-2	2	1	-5	2
COC(=O)C1=C(C)N(CC(C)C)C(=O)/C1=C\c1cccs1	-2	2	3	4	2
CC(NC(=O)Nc1cccc(Cl)c1)C(c1cccs1)N1CCCC1 (configuration not stated)	0	0	6	-5	5
Nc1nc(SCCO)[nH]c(=O)c1NC(=O)c1ccco1	.	5	5	20	4
COc1ccccc1-n1c(SCC(=O)c2ccc(O)cc2O)nc2cc([N+](=O)[O-])ccc21	4	11	1	8	9
COC(=O)c1ccc(NS(=O)(=O)c2ccc(S(=O)(=O)N3CCOCC3)cc2)cc1	.	.	.	-4	-2
CC1=C/C(=C\c2ccc(Br)o2)C(=O)O1	-4	7	2	-3	3
O=C(O)c1cc(O)c2c(c1)[C@@H]([C@H]1c3cc(C(=O)O)cc(O)c3C(=O)c3c(O[C@@H]4O[C@H](CO)[C@@H](O)[C@H](O)[C@H]4O)cccc31)c1cccc(OC3O[C@H](CO)[C@@H](O)[C@H](O)[C@H]3O)c1C2=O (some centres not stated)	-100*	114*	97*	-8	30
Cc1ncc(CO)c(/C=N/NC(=O)c2ccc(Br)cc2)c1O	0	12	11	.	15
CC(=O)NN1C(=O)/C(=C\c2ccc(O)cc2)SC1=S	?	-14	-13	-151	-81
Nc1ccc(Oc2ccccc2F)nc1	1	8	14	-19	32*
O=C(C[n+]1cc(Br)cc2ccccc21)c1ccccc1	1	45*	49*	-116	-31
O=C(c1ccco1)N1CCN(C(=O)c2ccccc2OCc2ccc(Cl)cc2)CC1	-1	-2	1	0	-5
Cc1ccc(-c2cc(-c3ccc(C)o3)nc(N)c2C#N)cc1	-2	45*	32*	-16	39*
COC(=O)CCC(=O)OC1(C)C(=O)C=C2C=C(C3CC3)N(Cc3ccc(OC)cc3)C=C2C1=O (configuration not stated)	-16	35	37*	3	27
CC(=O)c1c(O)cc(O)cc1CC(=O)O	-29*	32	27	-7	20
Clc1ccc(CN2CC[C@H]3C=CCc4cccc(c43)C2)cc1	.	0	4	-3	1
